What all share (test): DAPPL (digital affinity profiling via proximity ligation, sequencing); 10 mM Tris-HCl pH 7.5, 50 mM NaCl, 1 mM DTT, 4% glycerol, room temperature, 30 min; GST-TFs on glutathione beads, 16-mer random dsDNA library, 0.1% formaldehyde crosslink after washing; high values mean tight binding
One experiment concerns the target T1, FEV (Homo sapiens, UniProt Q99581 1-238).
T1 sequence: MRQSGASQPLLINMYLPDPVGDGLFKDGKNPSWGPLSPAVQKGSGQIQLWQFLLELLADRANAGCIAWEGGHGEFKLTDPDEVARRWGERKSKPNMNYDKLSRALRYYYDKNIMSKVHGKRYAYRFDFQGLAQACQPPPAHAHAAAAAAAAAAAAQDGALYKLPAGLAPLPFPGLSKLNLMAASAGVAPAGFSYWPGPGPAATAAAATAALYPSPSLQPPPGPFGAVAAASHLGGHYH
The settings on record: protein: recombinant; tags: N-terminal GST; dsDNA, one strand shown. Put shortly: (§1)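 A tag-only sample was pooled with DNA-barcoded human transcription factors that had been expressed in yeast as GST fusions and captured on glutathione beads. The pools were incubated for 30 min at room temperature with 200 nmole of a random double-stranded 16-mer DNA library in Tris/NaCl/DTT/glycerol buffer, then washed, crosslinked with 0.1% formaldehyde, proximity-ligated (BsaI/T4 ligase, 1 h, 37 °C), PCR-amplified and sequenced on an Illumina NextSeq500. Binding signal is each hexamer's read frequency for a factor divided by its frequency for the tag-only sample.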

The target of a further experiment is ETV5 (Homo sapiens, UniProt P41161 1-510). As to conditions: protein: recombinant; tags: N-terminal GST; dsDNA, one strand shown. The method, boiled down:
as §1

The target in another experiment is HSF1 (Homo sapiens, UniProt Q00613 1-529). The settings on record: protein: recombinant; tags: N-terminal GST; chain copies: 3; dsDNA, one strand shown. The method, boiled down: as §1
The target in the next experiment is T2, SPIC (Homo sapiens, UniProt Q8N5J4 1-248).
T2 sequence: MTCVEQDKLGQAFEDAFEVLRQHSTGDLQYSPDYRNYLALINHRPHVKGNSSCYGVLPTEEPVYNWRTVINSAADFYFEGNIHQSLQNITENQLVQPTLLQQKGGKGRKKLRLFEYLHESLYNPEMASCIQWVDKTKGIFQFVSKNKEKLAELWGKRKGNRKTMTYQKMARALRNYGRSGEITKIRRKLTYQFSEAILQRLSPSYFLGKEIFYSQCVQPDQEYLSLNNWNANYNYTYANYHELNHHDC
As to conditions: protein: recombinant; tags: N-terminal GST; dsDNA, one strand shown. Put shortly: as §1

A further experiment concerns the target ELF4 (Homo sapiens, UniProt Q99607 1-663). As to conditions: protein: recombinant; tags: N-terminal GST; dsDNA, one strand shown. Put shortly: as §1
A further experiment deals with T3, ELK4 (Homo sapiens, UniProt P28324-2 1-405).
T3 sequence: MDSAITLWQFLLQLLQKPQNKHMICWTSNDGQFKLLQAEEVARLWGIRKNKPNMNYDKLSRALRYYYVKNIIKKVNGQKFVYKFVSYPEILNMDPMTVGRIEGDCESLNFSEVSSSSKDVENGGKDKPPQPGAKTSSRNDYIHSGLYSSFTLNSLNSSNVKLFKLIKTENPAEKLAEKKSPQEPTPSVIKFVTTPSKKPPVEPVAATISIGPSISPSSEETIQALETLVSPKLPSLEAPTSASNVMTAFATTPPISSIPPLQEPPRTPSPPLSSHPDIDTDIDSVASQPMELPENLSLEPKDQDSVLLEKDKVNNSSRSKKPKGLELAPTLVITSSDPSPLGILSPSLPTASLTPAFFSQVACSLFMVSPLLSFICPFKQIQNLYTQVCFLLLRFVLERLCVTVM
As to conditions: protein: recombinant; tags: N-terminal GST; dsDNA, one strand shown. Put shortly:
as §1

For the next experiment, the target named is T4, ETV2 (Homo sapiens, UniProt O00321 1-342).
T4 sequence: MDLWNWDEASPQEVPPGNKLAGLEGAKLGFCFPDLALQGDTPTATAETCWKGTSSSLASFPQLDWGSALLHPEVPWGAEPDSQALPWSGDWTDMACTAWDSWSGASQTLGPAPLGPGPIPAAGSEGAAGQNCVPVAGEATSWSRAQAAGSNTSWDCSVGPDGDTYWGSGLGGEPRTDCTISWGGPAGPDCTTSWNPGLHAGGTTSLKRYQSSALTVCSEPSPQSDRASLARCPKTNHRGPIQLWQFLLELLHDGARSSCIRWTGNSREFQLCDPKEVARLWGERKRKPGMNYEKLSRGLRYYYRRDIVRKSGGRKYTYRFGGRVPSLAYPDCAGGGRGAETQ
As to conditions: protein: recombinant; tags: N-terminal GST; dsDNA, one strand shown. The method, boiled down: as §1

The next experiment concerns the target T5, ELF3 (Homo sapiens, UniProt P78545 1-371).
T5 sequence: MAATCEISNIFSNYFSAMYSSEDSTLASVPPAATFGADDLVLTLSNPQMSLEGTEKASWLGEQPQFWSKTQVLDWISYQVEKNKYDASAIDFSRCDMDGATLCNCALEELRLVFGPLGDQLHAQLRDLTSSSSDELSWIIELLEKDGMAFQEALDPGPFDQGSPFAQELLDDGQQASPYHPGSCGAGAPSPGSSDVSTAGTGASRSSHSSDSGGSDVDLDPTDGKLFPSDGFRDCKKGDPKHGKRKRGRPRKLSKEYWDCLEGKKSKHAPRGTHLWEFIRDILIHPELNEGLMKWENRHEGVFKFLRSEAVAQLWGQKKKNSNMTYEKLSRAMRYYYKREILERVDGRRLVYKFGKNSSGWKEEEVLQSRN
The settings on record: protein: recombinant; tags: N-terminal GST; dsDNA, one strand shown. The method, boiled down: as §1

A further experiment has as its target CRX (Homo sapiens, UniProt O43186 1-299). The settings on record: protein: recombinant; tags: N-terminal GST; dsDNA, one strand shown. The method, boiled down:
as §1

The next experiment deals with ETV1 (Homo sapiens, UniProt P50549 1-477). The settings on record: protein: recombinant; tags: N-terminal GST; dsDNA, one strand shown. Put shortly:
as §1

For another experiment, the target named is T6, ERF (Homo sapiens, UniProt P50548 1-548).
T6 sequence: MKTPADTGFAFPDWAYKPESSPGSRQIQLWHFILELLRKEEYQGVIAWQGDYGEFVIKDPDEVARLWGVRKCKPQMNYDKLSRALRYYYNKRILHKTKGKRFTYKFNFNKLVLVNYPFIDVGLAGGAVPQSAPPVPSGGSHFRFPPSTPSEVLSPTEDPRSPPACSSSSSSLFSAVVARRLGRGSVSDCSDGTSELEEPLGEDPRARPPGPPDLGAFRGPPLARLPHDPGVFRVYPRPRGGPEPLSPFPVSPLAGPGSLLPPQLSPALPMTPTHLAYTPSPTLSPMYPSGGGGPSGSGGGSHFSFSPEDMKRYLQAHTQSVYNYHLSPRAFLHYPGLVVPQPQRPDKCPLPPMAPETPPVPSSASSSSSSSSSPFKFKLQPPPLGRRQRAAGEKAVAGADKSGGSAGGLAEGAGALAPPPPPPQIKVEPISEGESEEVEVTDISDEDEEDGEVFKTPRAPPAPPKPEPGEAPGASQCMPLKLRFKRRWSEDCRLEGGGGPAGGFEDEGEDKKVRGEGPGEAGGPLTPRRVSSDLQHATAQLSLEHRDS
The settings on record: protein: recombinant; tags: N-terminal GST; dsDNA, one strand shown. The method, boiled down: as §1

In another experiment the target is T7, ETV3L (Homo sapiens, UniProt Q6ZN32 1-361).
T7 sequence: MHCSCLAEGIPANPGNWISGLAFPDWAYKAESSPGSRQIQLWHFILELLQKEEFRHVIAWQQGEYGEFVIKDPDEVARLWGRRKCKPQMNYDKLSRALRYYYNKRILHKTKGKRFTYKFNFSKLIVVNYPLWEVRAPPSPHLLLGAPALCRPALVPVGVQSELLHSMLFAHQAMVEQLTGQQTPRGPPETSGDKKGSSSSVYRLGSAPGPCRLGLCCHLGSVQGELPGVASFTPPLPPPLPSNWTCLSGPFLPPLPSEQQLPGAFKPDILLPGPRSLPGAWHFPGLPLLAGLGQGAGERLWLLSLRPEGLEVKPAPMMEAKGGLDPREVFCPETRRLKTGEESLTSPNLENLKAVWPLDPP
The settings on record: protein: recombinant; tags: N-terminal GST; dsDNA, one strand shown. The method, boiled down: as §1

For another experiment, the target named is T8, ETS2 (Homo sapiens, UniProt P15036 1-469).
T8 sequence: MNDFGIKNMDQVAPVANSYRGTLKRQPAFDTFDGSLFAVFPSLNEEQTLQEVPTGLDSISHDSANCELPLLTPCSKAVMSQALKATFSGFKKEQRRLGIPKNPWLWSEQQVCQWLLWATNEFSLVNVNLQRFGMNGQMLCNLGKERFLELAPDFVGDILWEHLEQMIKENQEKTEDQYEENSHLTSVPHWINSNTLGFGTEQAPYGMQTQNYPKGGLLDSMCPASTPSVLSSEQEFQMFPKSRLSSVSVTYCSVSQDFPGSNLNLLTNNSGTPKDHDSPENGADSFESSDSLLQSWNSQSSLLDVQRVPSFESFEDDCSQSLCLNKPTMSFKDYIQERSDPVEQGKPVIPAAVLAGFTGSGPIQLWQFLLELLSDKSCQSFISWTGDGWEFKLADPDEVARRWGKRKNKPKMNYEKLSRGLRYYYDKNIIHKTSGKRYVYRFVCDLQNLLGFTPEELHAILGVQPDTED
As to conditions: protein: recombinant; tags: N-terminal GST; dsDNA, one strand shown. The method, boiled down: as §1

The target in another experiment is T9, SPDEF (Homo sapiens, UniProt O95238 1-335).
T9 sequence: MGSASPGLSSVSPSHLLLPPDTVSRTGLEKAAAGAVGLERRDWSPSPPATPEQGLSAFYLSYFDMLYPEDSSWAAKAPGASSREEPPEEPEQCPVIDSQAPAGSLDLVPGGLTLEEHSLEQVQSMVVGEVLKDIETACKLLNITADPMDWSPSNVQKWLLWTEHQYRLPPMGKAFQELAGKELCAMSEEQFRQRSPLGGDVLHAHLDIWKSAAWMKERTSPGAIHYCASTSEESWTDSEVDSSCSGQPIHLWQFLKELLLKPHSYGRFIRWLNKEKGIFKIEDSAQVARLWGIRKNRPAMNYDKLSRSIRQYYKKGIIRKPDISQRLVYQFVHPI
The settings on record: protein: recombinant; tags: N-terminal GST; dsDNA, one strand shown. Put shortly: as §1

Another experiment addresses T10, ETV7 (Homo sapiens, UniProt Q9Y603 1-341).
T10 sequence: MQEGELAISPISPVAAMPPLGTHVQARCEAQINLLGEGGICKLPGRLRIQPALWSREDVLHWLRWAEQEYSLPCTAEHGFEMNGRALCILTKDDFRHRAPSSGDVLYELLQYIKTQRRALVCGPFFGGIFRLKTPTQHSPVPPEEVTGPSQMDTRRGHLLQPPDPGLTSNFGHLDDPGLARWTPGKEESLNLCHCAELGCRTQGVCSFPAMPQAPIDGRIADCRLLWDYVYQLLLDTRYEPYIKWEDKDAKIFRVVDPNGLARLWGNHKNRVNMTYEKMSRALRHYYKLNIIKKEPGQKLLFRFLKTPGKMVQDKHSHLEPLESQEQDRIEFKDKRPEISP
The settings on record: protein: recombinant; tags: N-terminal GST; dsDNA, one strand shown. The method, boiled down:
as §1

For the next experiment, the target named is T11, ELF5 (Homo sapiens, UniProt Q9UKW6-2 1-255).
T11 sequence: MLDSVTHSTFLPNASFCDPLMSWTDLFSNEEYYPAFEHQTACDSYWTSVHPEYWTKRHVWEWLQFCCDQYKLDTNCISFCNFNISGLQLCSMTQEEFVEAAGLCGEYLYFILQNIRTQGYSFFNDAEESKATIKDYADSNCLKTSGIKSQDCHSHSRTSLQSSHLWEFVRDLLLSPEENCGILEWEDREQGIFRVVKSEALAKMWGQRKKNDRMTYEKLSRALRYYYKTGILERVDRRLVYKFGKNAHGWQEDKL
The settings on record: protein: recombinant; tags: N-terminal GST; dsDNA, one strand shown. Put shortly: as §1

The next experiment deals with T12, ETV3 (Homo sapiens, UniProt P41162-2 1-143).
T12 sequence: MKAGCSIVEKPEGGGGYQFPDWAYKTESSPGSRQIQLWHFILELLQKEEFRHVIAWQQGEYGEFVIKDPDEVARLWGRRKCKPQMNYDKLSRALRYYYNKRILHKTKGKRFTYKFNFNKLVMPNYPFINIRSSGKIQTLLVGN
The settings on record: protein: recombinant; tags: N-terminal GST; dsDNA, one strand shown. Put shortly: as §1

The target in the next experiment is ETV6 (Homo sapiens, UniProt P41212 1-452). The settings on record: protein: recombinant; tags: N-terminal GST; dsDNA, one strand shown. Put shortly: as §1
Sequence of ETV6 (P41212 whole entry): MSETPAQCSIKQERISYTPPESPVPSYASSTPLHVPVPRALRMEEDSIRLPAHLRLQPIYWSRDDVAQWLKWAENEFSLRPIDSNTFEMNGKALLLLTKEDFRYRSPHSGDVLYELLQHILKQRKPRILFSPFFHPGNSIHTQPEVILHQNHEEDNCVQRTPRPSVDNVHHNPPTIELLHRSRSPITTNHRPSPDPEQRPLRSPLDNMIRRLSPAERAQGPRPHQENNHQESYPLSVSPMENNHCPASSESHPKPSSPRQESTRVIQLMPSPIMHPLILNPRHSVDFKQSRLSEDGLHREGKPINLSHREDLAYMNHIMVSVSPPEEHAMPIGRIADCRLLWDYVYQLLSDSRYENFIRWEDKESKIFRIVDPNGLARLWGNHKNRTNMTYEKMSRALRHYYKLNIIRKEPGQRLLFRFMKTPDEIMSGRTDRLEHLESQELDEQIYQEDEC

Sequence of ETV1 (P50549 whole entry): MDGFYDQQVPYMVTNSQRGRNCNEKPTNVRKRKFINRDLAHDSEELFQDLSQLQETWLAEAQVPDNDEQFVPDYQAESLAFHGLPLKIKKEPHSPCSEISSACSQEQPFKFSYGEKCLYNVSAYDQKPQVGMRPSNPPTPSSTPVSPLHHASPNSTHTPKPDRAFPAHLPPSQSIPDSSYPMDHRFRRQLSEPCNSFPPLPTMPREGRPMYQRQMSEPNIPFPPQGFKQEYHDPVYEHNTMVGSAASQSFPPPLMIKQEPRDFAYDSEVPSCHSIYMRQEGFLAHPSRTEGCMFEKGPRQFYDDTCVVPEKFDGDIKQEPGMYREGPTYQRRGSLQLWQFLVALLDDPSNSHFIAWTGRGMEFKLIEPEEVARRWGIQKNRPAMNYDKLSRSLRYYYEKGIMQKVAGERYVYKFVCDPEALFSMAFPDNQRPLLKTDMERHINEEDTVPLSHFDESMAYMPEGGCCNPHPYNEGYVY
Sequence of ELF4 (Q99607 whole entry): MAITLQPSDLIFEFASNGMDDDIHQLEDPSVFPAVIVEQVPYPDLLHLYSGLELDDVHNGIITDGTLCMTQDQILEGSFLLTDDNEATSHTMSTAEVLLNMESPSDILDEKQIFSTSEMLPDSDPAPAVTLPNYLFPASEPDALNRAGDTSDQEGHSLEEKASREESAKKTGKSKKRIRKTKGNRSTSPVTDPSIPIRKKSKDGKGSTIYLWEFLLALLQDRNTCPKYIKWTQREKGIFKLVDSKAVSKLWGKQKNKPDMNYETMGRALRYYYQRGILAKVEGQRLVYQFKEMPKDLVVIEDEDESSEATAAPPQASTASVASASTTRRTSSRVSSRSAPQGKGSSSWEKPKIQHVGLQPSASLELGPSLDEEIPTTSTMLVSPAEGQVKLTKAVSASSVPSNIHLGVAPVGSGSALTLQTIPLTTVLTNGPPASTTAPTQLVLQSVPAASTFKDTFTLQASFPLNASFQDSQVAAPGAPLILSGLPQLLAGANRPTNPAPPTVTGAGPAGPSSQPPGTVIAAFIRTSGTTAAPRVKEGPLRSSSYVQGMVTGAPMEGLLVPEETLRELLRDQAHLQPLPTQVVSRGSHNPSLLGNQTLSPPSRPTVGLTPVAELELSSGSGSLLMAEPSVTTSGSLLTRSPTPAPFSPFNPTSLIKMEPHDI
Sequence of CRX (O43186 whole entry): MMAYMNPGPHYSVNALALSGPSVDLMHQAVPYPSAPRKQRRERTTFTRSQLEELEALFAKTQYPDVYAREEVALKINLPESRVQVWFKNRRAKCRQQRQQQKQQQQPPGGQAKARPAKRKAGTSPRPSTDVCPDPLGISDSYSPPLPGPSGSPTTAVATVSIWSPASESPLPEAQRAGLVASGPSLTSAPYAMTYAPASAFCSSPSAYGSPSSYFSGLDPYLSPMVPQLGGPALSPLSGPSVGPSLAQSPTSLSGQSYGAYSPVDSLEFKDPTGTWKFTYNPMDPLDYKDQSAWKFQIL
Sequence of ETV5 (P41161 whole entry): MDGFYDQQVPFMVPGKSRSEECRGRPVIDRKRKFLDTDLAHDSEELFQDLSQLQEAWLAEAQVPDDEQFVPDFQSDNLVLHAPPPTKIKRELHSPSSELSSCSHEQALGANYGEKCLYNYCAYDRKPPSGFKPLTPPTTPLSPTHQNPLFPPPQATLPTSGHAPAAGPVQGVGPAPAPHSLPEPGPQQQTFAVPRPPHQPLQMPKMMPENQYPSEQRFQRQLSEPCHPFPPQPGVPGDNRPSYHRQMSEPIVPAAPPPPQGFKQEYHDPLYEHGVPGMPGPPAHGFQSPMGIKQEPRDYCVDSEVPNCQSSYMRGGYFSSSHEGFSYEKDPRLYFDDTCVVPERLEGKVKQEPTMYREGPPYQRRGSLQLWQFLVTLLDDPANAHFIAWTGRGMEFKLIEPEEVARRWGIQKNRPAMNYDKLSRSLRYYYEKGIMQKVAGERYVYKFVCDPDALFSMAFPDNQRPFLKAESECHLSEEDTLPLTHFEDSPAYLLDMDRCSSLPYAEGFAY
Sequence of HSF1 (Q00613 whole entry): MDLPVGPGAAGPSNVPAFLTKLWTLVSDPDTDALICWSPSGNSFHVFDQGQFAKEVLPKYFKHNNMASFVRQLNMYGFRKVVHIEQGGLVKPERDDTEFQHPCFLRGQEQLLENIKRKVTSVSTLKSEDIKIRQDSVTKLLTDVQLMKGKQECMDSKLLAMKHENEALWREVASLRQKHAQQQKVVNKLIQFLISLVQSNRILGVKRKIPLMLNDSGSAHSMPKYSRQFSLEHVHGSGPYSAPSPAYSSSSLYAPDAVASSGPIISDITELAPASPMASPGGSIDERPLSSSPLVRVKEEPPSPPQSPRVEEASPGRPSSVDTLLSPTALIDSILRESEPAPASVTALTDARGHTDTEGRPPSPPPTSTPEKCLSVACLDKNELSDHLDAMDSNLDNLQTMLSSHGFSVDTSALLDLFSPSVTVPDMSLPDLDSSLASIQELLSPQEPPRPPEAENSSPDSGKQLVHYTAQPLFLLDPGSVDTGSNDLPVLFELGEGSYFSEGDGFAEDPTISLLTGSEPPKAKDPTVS

Consider CTAGTT, for which the binding signal with FEV was 1.23 fold enrichment (6-mer frequency, TF over GST control); with ETV5, 1.31 fold enrichment (6-mer frequency, TF over GST control); in the experiment with HSF1, 1.51 fold enrichment (6-mer frequency, TF over GST control); in the experiment with SPIC, 1.47 fold enrichment (6-mer frequency, TF over GST control); with ELF4 it was 1.35 fold enrichment (6-mer frequency, TF over GST control); with ELK4, 1.54 fold enrichment (6-mer frequency, TF over GST control). Further, the binding signal with ETV2 is 1.32 fold enrichment (6-mer frequency, TF over GST control); with ELF3 it was 1.38 fold enrichment (6-mer frequency, TF over GST control); with CRX, 1.16 fold enrichment (6-mer frequency, TF over GST control); with ETV1, 1.35 fold enrichment (6-mer frequency, TF over GST control); with ERF, 1.34 fold enrichment (6-mer frequency, TF over GST control); with ETV3L, 1.23 fold enrichment (6-mer frequency, TF over GST control). For the same sequence, the binding signal with ETS2 is 1.38 fold enrichment (6-mer frequency, TF over GST control); with SPDEF, 1.29 fold enrichment (6-mer frequency, TF over GST control); with ETV7, 1.28 fold enrichment (6-mer frequency, TF over GST control); with ELF5 it was 1.22 fold enrichment (6-mer frequency, TF over GST control); with ETV3, 1.19 fold enrichment (6-mer frequency, TF over GST control); with ETV6, 1.3 fold enrichment (6-mer frequency, TF over GST control).
